Experimental data as given in PubChem BioAssay AID940 (Emory University Molecular Libraries Screening Center, 2007).
Values joined by “and” are separate entries in the source; they are usually repeats but may differ in a detail not shown here. Identical values can stand only once. The campaign covered roughly 260,000 compounds. About 2,200 (0.85%) were called active. This is one part of a sample in which actives are shown more often than they occur.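 How the source made its calls: active means compounds whose cAMP rise, as percent of the full-agonist control response, exceeds 60; inactive means the rest.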 The source holds several records for some structures; these can differ, active in one and inactive in another.

These molecules were tested against Prostaglandin E2 receptor EP2 subtype (Homo sapiens) (UniProt P43116) (assay: EP2 receptor modulators, cAMP readout, primary screen, cell-based, HTRF cAMP, PGE2 stimulation (AID 940;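 further: rat C6 glioma line stably carrying human EP2 under a CMV promoter; the protocol text gives 20 µM as final concentration; 100% = response of wells given 1 µM PGE2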)). Conditions: EP2-expressing cells, cAMP HTRF FRET, PGE2 co-stimulation; at 25 µM; stronger effect = higher value.
Prostaglandin E2 receptor EP2 subtype (Homo sapiens), sequence (P43116 whole entry, looked up): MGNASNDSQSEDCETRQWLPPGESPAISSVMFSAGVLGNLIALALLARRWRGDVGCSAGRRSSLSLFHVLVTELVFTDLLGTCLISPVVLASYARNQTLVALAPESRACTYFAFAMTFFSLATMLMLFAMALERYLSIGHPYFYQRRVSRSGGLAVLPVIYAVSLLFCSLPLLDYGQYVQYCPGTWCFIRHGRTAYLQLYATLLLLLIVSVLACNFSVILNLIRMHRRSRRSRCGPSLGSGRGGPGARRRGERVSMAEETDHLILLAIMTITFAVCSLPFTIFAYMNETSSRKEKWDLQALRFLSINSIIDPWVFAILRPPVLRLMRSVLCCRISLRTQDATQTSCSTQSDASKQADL

Row | SMILES | induction
1 | COc1ccc(C2CC(c3cccs3)=Nc3ccccc3S2)cc1OC (configuration not stated) | 61.9% (active)
2 | COC(=O)[C@H]1CCc2ccccc2N1C(=O)C1CCC1 | -15.3% (inactive)
3 | CCOC(=O)CC(=O)CSc1nc(-c2ccccc2)cc(-c2ccc(Cl)cc2)c1C#N | 9.52% (inactive)
4 | CCC(=O)OCc1c(C(F)(F)F)nn(C)c1Oc1cccc(C(F)(F)F)c1 | 62.3% (active)
5 | Cc1n[nH]c(=S)n1/N=C/c1ccc(Br)o1 | -3.02% (inactive)
6 | O=C(c1ccn[nH]1)N1CCn2cc(C(F)(F)F)nc2C1 | -3.08% (inactive)
7 | Cc1ccccc1-c1n[nH]c(=S)n1/N=C/c1ccc(-c2ccccc2Br)o1 | 77% (active)
8 | CCOC(=O)C1CCN(C(=O)Nc2c[nH]c3ccc(OC)nc3c2=O)CC1 | -39.3% (inactive)
9 | CC(C)(C)NC(=O)C(=O)NN=C1CCCCCCC1 | 27.3% (inactive)
10 | COc1ccccc1NC(=O)Cn1nc(C)n2c(cc3occc32)c1=O | -27.1% (inactive)
11 | CCCN(CC)c1nc2c(C)cccn2c(=O)c1/C=C1\SC(=S)N(CCCOC)C1=O | 23% (inactive)
12 | COc1cccc(NC(=O)C(C)Oc2ccccc2)c1 (configuration not stated) | 9.01% (inactive)
13 | Cc1cnc(C(=O)NC(C)c2nc(-c3ccncc3)n[nH]2)cn1 (configuration not stated) | -35.1% (inactive)
14 | CCc1nc(C)ccc1OCC(=O)N(CC)CC | 8.52% (inactive)
15 | O=P(O)(CP(=O)(c1ccccc1)c1ccccc1)c1ccccc1O | -5.29% (inactive)
16 | CCCC(=O)Nc1ccc(Cl)c(NC(=O)c2ccc(Br)o2)c1 | 6.2% (inactive)
17 | C=CCNc1nc(-c2sc(NC(=O)c3ccccc3)nc2C)cs1 | -131% (inactive)
18 | O=C(c1cccs1)N1CCCC(c2nc(-c3ccc(F)cc3)no2)C1 (configuration not stated) | -45.6% (inactive)
19 | O=C(CN1CCCCCC1)N1c2ccccc2Sc2ccc(C(F)(F)F)cc21 | 41.5% (inactive)
20 | CCOC(=O)CNC(=O)CSc1nnnn1-c1cc(C)ccc1C | -4.73% (inactive)
21 | CCn1c(C)nnc1SCC(=O)Nc1ccc(Br)cc1 | -1.86% (inactive)
22 | COc1ccccc1NC(=S)N(Cc1cc2c(C)cc(C)cc2[nH]c1=O)C1CCCC1 | 3.07% (inactive)
23 | CCn1c(=O)oc2cc(S(=O)(=O)N3CCCN(C(C)=O)CC3)ccc21 | -12.2% (inactive)
24 | COC(=O)c1c(NC(=O)C2CC2)sc(C(=O)Nc2cc(C)ccc2C)c1C | -75.5% (inactive)
25 | Cc1nc(NCCN)c(C#N)c2c1COC(C)(C)C2 | 14.1% (inactive)

Row | SMILES | induction
26 | Cc1cc(-c2cnc(C)nc2C2CCN(C(=O)Cc3ccc(C)s3)CC2)on1 | -15.1% (inactive)
27 | Cc1cccc(C(=O)Nc2ccccc2N2CCN(c3ccc(F)cc3)CC2)c1 | 49.9% (inactive)
28 | COc1cc(-c2nc3cnccn3c2NCC2CCCO2)ccc1O (configuration not stated) | -29.6% (inactive)
29 | COc1cccc(CN2CCN(C(=O)c3ccccn3)[C@@H](C)C2)c1 | -14.5% (inactive)
30 | Cn1c(=O)c2c(nc(SCC(=O)Nc3ccccc3N3CCCCC3)n2C)n(C)c1=O | 67.3% (active) and 23.3% (inactive)
31 | Cc1ccc(CN(Cc2cc3c(C)ccc(C)c3[nH]c2=O)Cc2nnnn2C2CCCC2)cc1 | 38.9% (inactive)
32 | CC(c1ccccc1)n1c(Br)nc2c1c(=O)n(C)c(=O)n2C (configuration not stated) | -1.23% (inactive)
33 | O=C(c1cc2sccc2n1Cc1ccc(F)cc1)N1CCc2ccccc21 | 63% (active)
34 | CCOC(=O)N1CCN(CC(=O)Nc2cc(C)nn2-c2nc3ccccc3s2)CC1 | 32.4% (inactive)
35 | Cc1ccc(OCCCn2c(=O)oc3ccccc32)cc1 | -12.8% (inactive)
36 | COc1ccc(OC)c(C(=O)CSc2ncnc3c2cnn3-c2ccccc2C)c1 | 44.3% (inactive)
37 | Cc1cc(CN2CCc3c(nc(N4CCCC4)[nH]c3=O)C2)c(C)n1-c1cccnc1 | -32.9% (inactive)
38 | CC(C)(C)c1cc(P(=O)(c2ccccc2)c2ccccc2)ccc1O | 66.9% (active)
39 | COc1cc(C2NC(=O)NC(C)=C2C(=O)Nc2ccc(C)cc2C)ccc1O (configuration not stated) | 5.85% (inactive)
40 | CN(C)CCOc1ccc(Cl)cc1C(C)(C)C | -0.86% (inactive)
41 | Cc1ccc(N(C(=O)Cn2nnc3ccccc32)C(C(=O)NC2CCCC2)c2ccsc2)cc1 (configuration not stated) | 20.6% (inactive)
42 | COc1ccc(C(=O)N2CCc3cc(OC)c(OC)cc3C2c2ccccc2)cc1OC (configuration not stated) | 24.2% (inactive)
43 | CN(C)CCCn1c(SCCN2C(=O)c3ccccc3C2=O)nc2ccccc2c1=O | -26% (inactive)
44 | O=c1c2ccccc2nc2n1C1(CCCCC1)Cc1ccccc1-2 | 68.8% (active)
45 | CC[N+](C)(CC[N+](C)(C)C)Cc1cc2ccccc2o1 (configuration not stated) | -3.15% (inactive)
46 | COC(=O)CSc1nc2c(c(C3CC=CCC3)c1C#N)CCC2 (configuration not stated) | 68.1% (active)
47 | Clc1ccc(C=Nc2ccc3c(c2)Cc2ccccc2-3)c(Cl)c1 | 6.77% (inactive)
48 | Cc1ccc(-c2nsc3c(SCC(=O)N(C)C4CCCCC4)ncnc23)cc1 | 34.6% (inactive)
49 | CCOC(=O)C1=C(c2ccccc2)NC(=S)NC1c1ccc(Cl)cc1 (configuration not stated) | 47.1% (inactive)
50 | CCn1c(COc2ccc(Br)cc2)nnc1SCC(=O)NCc1ccccc1 | 19.8% (inactive)

Row | SMILES | induction
51 | Cc1cc(C)c2[nH]c(=O)c(CN(Cc3ccco3)C(c3nnnn3C3CCCCC3)C(C)C)cc2c1 (configuration not stated) | 25.3% (inactive)
52 | COc1ccc(S(=O)(=O)NCc2ccc3c(c2)OCO3)c(Cl)c1Cl | -0.88% (inactive)
53 | O=c1oc2ccccc2cc1-c1csc(Nc2cccc(O)c2)n1 | -123% (inactive)
54 | O=C(CCSc1nc(-c2ccc3c(c2)OCO3)cc(C(F)(F)F)n1)NCc1ccncc1 | -33.7% (inactive)
55 | CCC(C)OC(=O)C(C)n1cnc2sc(C(=O)Nc3ccccc3OC)c(C)c2c1=O (configuration not stated) | -16.1% (inactive)
56 | CC(C)Cc1nc(N2CCOCC2)c(C#N)c2c1CCC2 | 64% (active)
57 | CCOc1ccc(NC(=O)CSc2nc(C(C)C)nc3ccccc23)cc1 | 10.4% (inactive)
58 | O=C(CN1CCCCC1)N1c2ccccc2Sc2ccc(C(F)(F)F)cc21 | 66.5% (active)
59 | CCOCCCNC(=O)CSc1ncnc2c1sc1nc3ccccc3cc12 | -36% (inactive)
60 | CC1(C)CC2CC(C)(CN2c2ncnc3ccc(Br)cc23)C1 (configuration not stated) | 70% (active)
61 | O=C(CS(=O)(=O)c1cn(Cc2cccc(F)c2)c2ccccc12)N1CCCCC1 | -10.4% (inactive)
62 | Cc1sc2ncnc(Sc3nc4ccccc4s3)c2c1C | 17.8% (inactive)
63 | CCOC(=O)C(C)n1nc(-c2ccccc2)c2ccccc2c1=O (configuration not stated) | 49.3% (inactive)
64 | CNC(=S)N(Cc1ccccc1)Cc1cc2cccc(C)c2[nH]c1=O | -48.1% (inactive)
65 | COc1ccc(C2(NCc3ccccc3-n3cccn3)CC2)cc1 | 7.61% (inactive)
66 | C=CCNC(=O)CN1CCC(c2ccccc2F)CC1 | -47.4% (inactive)
67 | CCN(CC)C(=O)CSc1nc2ccccc2c(=O)n1-c1ccccc1 | -15.6% (inactive)
68 | O=C(/C=C/c1ccccc1)N/C(=C/c1ccccc1)C(=O)Nc1ccccc1O | -4.9% (inactive)
69 | COc1ccc2cc(C#N)c(SCC(=O)Nc3ccccc3Br)nc2c1 | 66.9% (active)
70 | COC(=O)Cn1c(C)nc2ccccc2c1=O | 6.77% (inactive)
71 | NNC(=O)COc1ccc(C2SCCS2)cc1 | -9.97% (inactive)
72 | O=C(Cn1nc(-c2cccnc2)oc1=O)N1CCCC1 | -282% (inactive)
73 | Cc1ccc2[nH]c(=O)c(CN(CCc3ccccc3)Cc3nnnn3C3CCCCC3)cc2c1 | 71.2% (active)
74 | O=C(Nc1cc(Cl)cc(Cl)c1)C1CCN(C(=O)c2cccs2)CC1 | -118% (inactive)
75 | O=C(COC(=O)c1ccccc1)Nc1ccccc1Sc1ccccc1 | 68.5% (active)

Row | SMILES | induction
76 | C=COCCNC(=O)C1CCN(c2nc3ccccc3n2CC)CC1 | -36.5% (inactive)
77 | COc1cc(C)c(-c2csc(NC(=O)C3(C)CCCO3)n2)cc1C (configuration not stated) | -62.2% (inactive)
78 | CCC(C)(C)n1nnnc1CN(Cc1ccc(F)cc1)Cc1cc2cc(C)cc(C)c2[nH]c1=O | 29.1% (inactive)
79 | CCCc1nc(SCC(=O)Nc2ccc(S(=O)(=O)N(C)C)cc2)c2ccccc2n1 | 0.33% (inactive)
80 | C=C(C)CC(Nc1ccc(C)cc1)c1ccco1 (configuration not stated) | 61.3% (active)
81 | CC(C)NC(=S)N1CCN(C(c2ccccc2)c2ccccc2)CC1 | 21.2% (inactive)
82 | COC(=O)C1=C(C)N(C)C(=S)NC1c1ccccc1 (configuration not stated) | -3.11% (inactive)
83 | CCOc1ccc(/C=N/NC(=O)CSc2ccccn2)cc1O | 65.8% (active)
84 | COc1ccc(Cc2n[nH]c(=S)n2C)cc1 | 25.4% (inactive)
85 | O=C(NCC1CCCO1)C(=O)Nc1cc(Cl)cc(Cl)c1 (configuration not stated) | -89.4% (inactive)
86 | CCNc1nc(C)c([N+](=O)[O-])c(C)c1C#N | 68.9% (active)
87 | O=c1oc2ccccc2n1CCCOc1cccc2ccccc12 | 74.5% (active)
88 | CSc1nc(O)c(C2CCCCC2)c(=O)[nH]1 | -1.22% (inactive)
89 | Cc1ccccc1C(=O)Nc1ccccc1Sc1ccccc1 | 73.8% (active)
90 | O=c1c2ccccc2c(-c2ccc(F)cc2)nn1-c1ccc(C(F)(F)F)cc1 | 47% (inactive)
91 | CCc1ncc(CNC2(c3ccc(Cl)cc3)CCC2)cn1 | -47% (inactive)
92 | CC(C)Oc1c(Br)cc(Br)cc1/C=N/NC(N)=S | 62% (active)
93 | c1csc(-c2cn3c(n2)SCC3)c1 | -16.2% (inactive)
94 | COc1cccc(NC(=O)C(C#N)Cc2cccnc2)c1 (configuration not stated) | 2.36% (inactive)
95 | O=C(N/N=C/c1ccc(OCc2ccccc2)cc1)c1ccc(O)cc1 | -46.8% (inactive)
96 | O=C(CN1C(=O)C2CCCN2S(=O)(=O)c2ccccc21)NCCc1ccccc1 (configuration not stated) | -13.3% (inactive)
97 | O=C(Cc1cccs1)Nc1nnc(-c2ccccc2Cl)s1 | -20% (inactive)
